Assay outcomes deposited in PubChem BioAssay by National Center for Advancing Translational Sciences (NCATS).
A selection: hits, their analogues and other compounds. The true share with any hit is near 2.9%.
Integrin act MD: activates integrin-mediated alleviation for muscular dystrophy; alpha7betagal myoblasts, beta-gal FDG fluorescence, 48 h; Potency, µM (doses to about 38.3 µM), actives largely listed as activators; actives 0.064% (n = 350,000); active = well fitted activation curve with a large enough effect; inconclusive = small, poorly fitted or top-dose-only effect; inactive = no such curve, though single readings can be large or run the other way; also: nearly all actives have a fitted effect of over 60% in size
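alpha7betagal+/- myoblasts (passage 13, 250/well) treated 48 h at 37C with compounds at 1:260 dilution of DMSO stock. Lysed, then beta-galactosidase activity read as FDG fluorescence (ex 480/em 540) after 30 min, with pre-read for autofluorescence.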
D3 antag: blocks the human D3 dopamine receptor; P35462; D3R cells, DiscoveRx beta-arrestin luminescence, antagonist mode; stronger effect = lower value; max response, negative = inhibition, %; actives 2.5% (n = 360,000); in the data active = max response below about -50%; inconclusive = no clear call, values can overlap the other calls
Target sequence (P35462 whole entry, looked up): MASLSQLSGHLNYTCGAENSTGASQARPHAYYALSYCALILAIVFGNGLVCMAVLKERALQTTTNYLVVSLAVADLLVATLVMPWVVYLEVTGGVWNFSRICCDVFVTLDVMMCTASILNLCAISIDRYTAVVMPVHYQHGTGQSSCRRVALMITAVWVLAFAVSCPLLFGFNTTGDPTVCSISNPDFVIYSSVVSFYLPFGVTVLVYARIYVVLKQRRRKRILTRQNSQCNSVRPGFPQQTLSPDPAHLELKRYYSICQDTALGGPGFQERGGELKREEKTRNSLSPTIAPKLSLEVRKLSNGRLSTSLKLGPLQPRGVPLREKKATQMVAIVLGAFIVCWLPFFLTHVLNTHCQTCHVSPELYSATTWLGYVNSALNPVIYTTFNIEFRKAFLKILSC
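Cells expressing the human receptor were seeded at 1500 cells/well, incubated overnight at 37 degrees C in 5% CO2, then exposed to library compounds with dopamine controls for 90 minutes at 37 degrees C before luminescent detection.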
DRD3 agonist: activates the human D3 dopamine receptor; D3R DiscoveRx beta-arrestin cells, luminescence, 90 min; P35462; max activation, %; AID 652048; actives 0.58% (n = 410,000); in the data active = max activation above about 30%
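Agonist mode: compounds and dopamine controls were applied to plated cells for 90 min at 37 degrees C after an overnight attachment at 1500 cells/well. Luminescent read-out followed 30 - 60 minutes at room temperature with DiscoveRx detection reagent.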
Large screens that a line does not name were inactive.

O=C(NC1CC(=O)N(c2ccc(F)cc2)C1)c1ccco1 (stereo unspecified)	none (no result: Integrin act MD, D3 antag)
CSc1cccc(NC(=O)N2CCc3ccc(NC(=O)c4ccccn4)cc3C2)c1	Integrin act MD inconclusive
CCc1ccc2c(CN3CCN(Cc4ccccc4)CC3)cc(=O)oc2c1	none
O=c1cc(CO)oc(CN2CCN(c3ccccc3)CC2)c1O	none
COc1ccc(/C=C/C2=NC(=C\N(C)C)/C(=O)O2)cc1	none
O=C(Nc1nc2n(n1)C(c1ccc(Cl)cc1)CC(c1ccc(Cl)cc1)N2)c1ccco1 (stereo unspecified)	D3 antag -53.5
COc1ccc(NC(=O)C2CCCO2)cc1 (stereo unspecified)	none
Cc1cccc(C)c1NC(=O)CN(C)C(=O)c1ccc(-n2cncn2)c([N+](=O)[O-])c1	D3 antag -68.2
CCC(C)Sc1ccc(-c2nc3ccc(C)cn3c2NC2CCCCC2)cc1 (stereo unspecified)	none
O=C(NNC(=O)c1cc2cc(Br)ccc2oc1=O)c1ccc(O)cc1	D3 antag -62
CCOc1cc(CN2CCN(c3cccc(C(F)(F)F)c3)CC2)ccc1OC	D3 antag -89
COc1ccccc1CC(=O)N1CCCc2ccccc21	none
CC1(C)CC(=O)c2cc(OCC(=O)N3CCCCCC3)ccc2O1	D3 antag -71.0
O=C(O)CCCNC(=O)CCCn1nnc2ccccc2c1=O	none
O=C(Nc1cccc(C(F)(F)F)c1)c1cc(-c2ccco2)on1	none
CCn1cc(C(=O)NC(C)C23CC4CC(CC(C4)C2)C3)cn1 (stereo unspecified)	none
CC(CN1CCCC1)OC(=O)c1ccc(Br)cc1 (stereo unspecified)	D3 antag -67
Cc1ccc(CN2CCC(C)(Oc3cccc(Cl)c3)C2)cc1 (stereo unspecified)	D3 antag -102.7 (no result: Integrin act MD)
COc1ccccc1N1CCN(CCN2C(=O)C3CCCCN3C2=O)CC1 (stereo unspecified)	D3 antag -79
c1ccc(Cn2c(-c3cncs3)nc3ccccc32)cc1	none
CCOC(=O)[C@]12CCCC=C1N(Cc1ccccc1)C(=O)[C@H](CC(=O)NCc1ccc(C)o1)C2	none (no result: Integrin act MD)
Clc1cccc(OCCn2cncn2)c1Cl	D3 antag inconclusive
COc1ccccc1-c1cc2c(c3c1ccn3C)C1CCC2C1 (stereo unspecified)	none (no result: Integrin act MD)
CCC(C)Nc1ccc(NC(C)CC)cc1 (stereo unspecified)	D3 antag -51 (no result: Integrin act MD)
Cc1ccccc1NC1(C#N)C(=O)Nc2ccccc21 (stereo unspecified)	none
Cc1ccc(S(=O)(=O)ON=C2CCN(S(=O)(=O)c3ccccc3)CC2)cc1	none
COc1ccc2oc(=O)cc(CN3CCN(Cc4ccccc4)CC3)c2c1	D3 antag -54.0
CCOc1ccccc1N1CCN(C(=O)c2ccc3[nH]c4c(c3c2)CCCC4)CC1	D3 antag inconclusive
COc1cccc(N2CCN(c3ncnc4c3nc3n4CCCCC3)CC2)c1	none (no result: Integrin act MD, D3 antag)
Cc1ccccc1NC(=O)c1c(-c2ccccc2)noc1C	D3 antag inconclusive
CC(C)n1cc(CN2CCC(C(=O)Nc3ccc(Oc4ccccc4F)cc3)CC2)cn1	Integrin act MD inconclusive, D3 antag -60.8
N#Cc1ccsc1NC(=O)c1cnccn1	D3 antag -52
COc1ccc(C(CNC(=O)C(C)Oc2ccc(Br)cc2)N2CCCCC2)cc1 (stereo unspecified)	D3 antag -92.2
COc1ccc(C(CNC(=O)c2oc3cc(C)c(C)cc3c2C)N2CCCCC2)cc1 (stereo unspecified)	D3 antag inconclusive
CC(=O)Nc1ccc2c(c1)Cc1cc(N3C(=O)C=CC3=O)ccc1-2	D3 antag -64
O=S(c1ccc2ccccc2c1)c1cnns1 (stereo unspecified)	D3 antag -55.0
CCc1oc(C(=O)O)cc1COC	none
COc1cccc(C(c2nnnn2Cc2ccccc2)N2CCN(C3CCCC3)CC2)c1OC (stereo unspecified)	none
Cc1ccc([C@H]2C(C(=O)O)=CC[C@@H](c3ccc(C(C)C)cc3)N2S(=O)(=O)c2ccc(C)cc2)cc1	D3 antag -63.8
CCOC(=O)c1c(NC(=O)CN2C(=O)C(=O)N(C(C)C)C2=O)sc(C)c1CC	none
O=C1C(Cl)=C(N2CCN(c3ccccc3[N+](=O)[O-])CC2)C(=O)c2ccccc21	D3 antag -60.3
CN(CCOc1ccccc1)C(=S)Nc1ccc(OC(F)F)cc1	none
O=C(O)CCCC(=O)NNC(=O)c1cccc(Br)c1	none
COc1cccc(NS(=O)(=O)c2ccc(S(=O)(=O)N3CCCC3)cc2)c1	none
COc1ccc(-c2csc(N3CCN(c4cc(C)nc5ccccc45)CC3)n2)cc1OC	DRD3 agonist 31.6
CC1CN(CCCCOc2ccc3ccccc3c2)CC(C)O1 (stereo unspecified)	D3 antag inconclusive
O=c1cc(CO)oc(CN2CCN(c3cccc(C(F)(F)F)c3)CC2)c1O	D3 antag -64
CC(C)=CCNc1ncnc2c1c(C#N)cn2C1OC(CO)C(O)C1O (stereo unspecified)	none
CCCCCC(=O)N1C[C@H](n2cc(COC(=O)c3ccccc3)nn2)[C@@H](O)C[C@@H]1c1ccccc1	none
O=C(NCCc1ccc(Cl)cc1)c1ncn[nH]1	none
COC(=O)c1cc2oc3ccccc3c2n1CC(=O)Nc1ccc(C)c(F)c1	none (no result: Integrin act MD, D3 antag)
COc1ccccc1Nc1nc(N)nc(CN2CCC(C)CC2)n1	none
Cc1ccc2nc(-c3ccc(NC(=O)Cc4ccccc4)cc3)sc2c1	none (no result: Integrin act MD, D3 antag)
CC(C)OC(=O)c1cc(C(=O)OC(C)C)cc([N+](=O)[O-])c1	none (no result: Integrin act MD, D3 antag)
O=C(CCC(=O)N1CCN(c2ccc(F)cc2)CC1)c1ccccc1	Integrin act MD inconclusive
O=C(C1CCC1)N1CCc2cc(S(=O)(=O)NCCN3CCN(c4ccccc4F)CC3)ccc21	DRD3 agonist 67
O=C(/C=C/c1ccccc1)Oc1cccc2cccnc12	D3 antag inconclusive
O=C(CN1CCCCC1)Nc1ccc(S(=O)(=O)NC2CCCCC2)cc1	D3 antag -50.6
O=C1C(=O)N(CCCN2CCOCC2)C(c2ccc(F)cc2)/C1=C(/O)c1ccccc1 (stereo unspecified)	none
CN(C(=O)CSc1nnc(-c2cccs2)n1N)c1ccccc1	none
CCOC(=O)N1CCN(C(=O)Cn2c(=O)sc3ccccc32)CC1	none
Cc1noc(C)c1COc1ccc(C(=O)NNC(=O)c2ccccc2)cc1	none
COCCCNCCCCOc1ccc(OCc2ccccc2)cc1	none
